Test results: the supplement of paper PMC9897528

tested on: Scedosporium aurantiacum CBS 136046; assay: growth inhibition relative to DMSO control (OD600); higher = more antifungal activity, active = 80 or more; extreme values may be limits of the assay; details: 5 µM; 72 h; 37 °C
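Further: conidia screened in RPMI 1640 medium under 5% CO2, growth read by spectrophotometer, medium with 0.5% DMSO serving as the untreated reference.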

Growth inhibition, inactive:
C[Si]1(C)CCN(Cc2cc(-c3ccc(Cl)cc3)n(-c3ccc(Cl)cc3)n2)CC1 10%, COc1ccc(C[C@@H](C)[C@@H](C)Cc2ccc(OC)c(OC)c2)cc1OC 8.67%, OCCCCn1cnc2c(O)nc(NCc3ccc(Cl)c(Cl)c3)nc21 5.51%, Cc1[nH]c2ccccc2c1CCNCc1ccc(/C=C/C(=O)NO)cc1 26.8%, O=S(=O)(Nc1ccc(-n2cccc2)cc1)c1ccc(Cl)c(Cl)c1 41.8%, Nc1cc(-c2nc3ccccc3[nH]2)n[nH]c1=O 1.56%, Cc1onc(-c2ccccc2Cl)c1C(=O)N[C@@H]1C(=O)N2[C@@H]1SC(C)(C)[C@@H]2C(=O)O 0.0225%, C[C@H]1[C@@H](c2cccc(C(F)(F)F)c2)OC(=O)N1C(=O)NCc1cncc2ccccc12 11.5%, Cc1ncc([N+](=O)[O-])n1CC(C)O (stereo not drawn) 22.7%, N#Cc1cc([N+](=O)[O-])ccc1Oc1ccccc1Cl 20.3%, CN(Cc1ccc(C(C)(C)C)cc1)Cc1cccc2ccccc12 37.7%, Cc1ccc(Oc2ccccc2-c2csc(N=C3NCCCN3)n2)c(C)c1 68%, C[C@H](NC(=O)C(=O)Nc1ccccc1C(C)(C)C)C(=O)N[C@@H](CC(=O)O)C(=O)COc1c(F)c(F)cc(F)c1F 11.6%, CC(C)(C)OC(=O)NCc1ccc(C(=O)N[C@H]2CCOC2=O)cc1 15.3%, Nc1nc(O)c(Br)c(-c2cccc(Cl)c2)n1 4.65%, Cc1nc(-c2ccc(C3N(C)c4ccc(F)cc4C(=O)N3c3ccccc3)s2)cs1 (stereo not drawn) 15%, O=S(=O)(NCB(O)O)c1ccc(-c2nnn[nH]2)cc1C(F)(F)F 13.6%, CC[C@@H](CO)NCCN[C@@H](CC)CO 11.4%, NC(=O)c1c(N)sc2c1CCCCC2 6.23%, Cc1c(CN(C)C(=O)/C=C/c2cnc3c(c2)C(C)(C)C(=O)N3)oc2ccccc12 19.3%, C=CCc1cc(Cc2cnc(N)nc2N)cc(OC)c1O 0%, CC(=O)N1c2ccccc2NC2=C(C(=O)CC(C)(C)C2)C1c1ccc(OCc2ccccc2)cc1 (stereo not drawn) 15.4%, O=C(NNC(=S)Nc1ccc(Cl)cc1)c1ccncc1 10.8%, Cc1c(OCC(F)(F)F)ccnc1C[S+]([O-])c1nc2ccccc2[nH]1 (stereo not drawn) 39.8%, Nc1nnc(-c2ccc(Cl)cc2)s1 6.96%, CC1(C)Cc2c(C#N)c(SCCc3ccccc3)nc(N3CCOCC3)c2CO1 27.9%, O=C1C=C(c2ccccc2)S(=O)(=O)c2ccccc21 12.3%, O=c1[nH]c(=O)n(Cc2cccc(Oc3ccccc3)c2)cc1Nc1ccccc1 12.7%, COc1cc(C2C3=C(CC(C)(C)CC3=O)Nc3ccccc3N2C(C)=O)ccc1OCc1ccccc1 (stereo not drawn) 0.481%, O=C(NO)C1(CS(=O)(=O)c2ccc(Oc3ccc(Cl)cc3)cc2)CCOCC1 7.63%, CCN(CC)CCn1c(=N)n(CC(O)COc2ccc(Cl)cc2Cl)c2ccccc21 (stereo not drawn) 10.2%, CN(C)c1[nH]c(=O)ncc1F 24.8%, CCCCSc1nc(N)c2[nH]c(=O)c(=O)n(Cc3ccccc3)c2n1 6.53%, COc1ccc2c(c1OC)C(=O)OC2C1c2c(cc3c(c2OC)OCO3)CCN1C (stereo not drawn) 14.1%, O=S(=O)(Nc1ccccc1)c1ccc(NC(=S)Nc2ccccc2)cc1 24.2%, c1ccc(Cn2c(-c3ccccn3)nc3ccccc32)cc1 14.3%, O=C(NCCN1CCCCC1)c1cccc(C(F)(F)F)c1 10.1%, NC(=O)c1nccn([C@@H]2O[C@H](CO)[C@@H](O)[C@H]2O)c1=O 2%
